Bioassay records deposited in PubChem by Broad Institute.
Hits are enriched below; roughly 0.9% of the tested compounds scored in any of these assays.
BJeLR viab HTS: lowers viability of BJeLR cells. BJeLR fibroblasts viability, CellTiterGlo ATP luminescence, 48 h; HRASV12, hTERT and SV40 LT/ST transformed. viability loss activity score, % (test concentration not listed). 30,000 compounds, 0.64% hits; in the data active = viability loss activity score above about 50%;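 also: higher score means fewer live cells and less ATP luminescence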
A1 inh: inhibitors of A1; MEF A1-2A-BIM cells, caspase-Glo luminescence, 3 h; percent of clofoctol signal, DMSO as zero; caspase activation, % (concentration not given with the values); 21,000 compounds, 0.51% hits; AID 2241;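 active = most replicate scores above 10, or exactly half above 10 with mean activity above 10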;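 also: effector caspase 3 and 7 activity cleaving a DEVD luciferin substrate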
* = called active by the depositor; . = no result shown.

SMILES	BJeLR viab HTS	A1 inh
Nc1cccc(-c2cc3c(Oc4cccc(O)c4)ncnc3[nH]2)c1	21	23*
O=C(Nc1ccccc1)c1cc([N+](=O)[O-])ccc1Cl	-3	0
CC(=O)N[C@H]1[C@H](O[C@H]2CC[C@@]3(C)C(CC[C@]4(C)C3CC=C3[C@@H]5CC(C)(C)CC[C@]5(C(=O)OC5OCC(O)C(O)C5O)C(O)C[C@]34C)C2(C)C)O[C@H](COC2OCC(O)C(OC3OCC(O)C(O)C3O)C2O)[C@@H](O[C@@H]2O[C@@H](C)[C@H](O)[C@@H](O)[C@H]2O[C@@H]2O[C@@H](C)[C@H](O)[C@@H](O)[C@H]2O)[C@@H]1O (stereo partly drawn)	1	35*
CC1CCCC[C@H]2C(=O)C=C[C@H](O)[C@@H]2CC(=O)O1 (stereo partly drawn)	62*	0
CC1=C(c2ccc(C)cc2)S(=O)(=O)NC1=NC1CCN(Cc2ccccc2)CC1	2	9.6*
CCC(C)[C@H]1C(=O)O[C@H](C(C)C)C(=O)N(C)[C@@H](C(C)C)C(=O)O[C@H](C(C)C)C(=O)N(C)[C@@H](C(C)C)C(=O)O[C@H](CC(C)C)C(=O)N1C (stereo partly drawn)	79*	45*
CCc1cccc(NC(=O)C(Cc2ccccc2)NS(=O)(=O)c2ccc3c(c2)CCC(=O)N3)c1 (stereo not drawn)	-2	.
Cc1cc(C)nc(NC(=NCc2ccc(Cl)cc2)NC(=O)C(C)N2C(=O)c3ccccc3C2=O)n1 (stereo not drawn)	4	0
CC1CCCCN1C(=O)Cn1ncc2c1-c1ccccc1OC2 (stereo not drawn)	3	.
C=C(C)C(=O)O[C@H]1[C@H]2C(=C)C(=O)O[C@@H]2C[C@@H](C)[C@@H]2O[C@@H]2C(=O)[C@](C)(O)[C@@H]1OC(C)=O	32	1
CCC(Sc1nc2cc3c(cc2c(=O)n1Cc1ccco1)OCO3)C(=O)Nc1ccccc1OC (stereo not drawn)	7	-1
CN(C(=O)c1oc(=O)c2ccccc2c1-c1ccccc1)c1ccccc1	-2	.
C[C@H](CO)N1C[C@H](C)[C@H](CN(C)C(=O)Nc2cccc3ccccc23)Oc2ccc(NC(=O)c3ccncc3)cc2C1=O	-2	0
CC1(C)CC[C@@]2(C(=O)O[C@@H]3O[C@H](CO)[C@@H](O)[C@H](O)[C@H]3O)C(C1)C1=CCC3[C@@]4(C)CC[C@@H](O[C@@H]5O[C@H](C(=O)O)[C@@H](O[C@@H]6OC[C@@H](O)[C@H](O)[C@H]6O)[C@H](O)[C@H]5O)C(C)(C)C4CC[C@@]3(C)[C@]1(C)C[C@H]2O (stereo partly drawn)	0	0
COc1cccc2c1C(=O)c1c(O)c3c(c(O)c1C2=O)C[C@@](O)(C(C)=O)C[C@@H]3O[C@H]1C[C@H](N)[C@H](O)[C@H](C)O1	111*	15*
CCCc1ccc(O)c(N)c1	-7	1
C[C@H]1CN([C@@H](C)CO)C(=O)c2cc(NC(=O)Nc3ccc4c(c3)OCO4)ccc2O[C@@H]1CN(C)S(=O)(=O)c1cn(C)cn1	1	0
CCCCCCCC1OC(=O)CCC(O)/C=C\C(O)C1O (stereo not drawn)	22	1
OC[C@H]1O[C@@H](n2cnc3c(NCc4ccco4)ncnc32)[C@H](O)[C@@H]1O	6	0
CC(C)n1c2ccccc2c2nnc(SCCCC(=O)c3ccc(F)cc3)nc21	7	-1
CN(Cc1cccs1)C(=S)SCCO	-5	1
Cc1nn(C(C)C(=O)N(C)Cc2ccccc2)c(=O)c2c1sc1ccccc12 (stereo not drawn)	-1	1
C=C(C)C(=O)O[C@H]1[C@H]2C(=C)C(=O)O[C@@H]2C[C@@H](C)/C=C/C(=O)[C@](C)(O)[C@@H]1OC(=O)C(=C)C	72*	2
C[C@H]1CN([C@@H](C)CO)C(=O)c2cccc(NC(=O)Nc3ccc(F)cc3)c2O[C@H]1CN(C)S(=O)(=O)c1ccc(F)cc1	-1	.
Cc1ccc(NC(=O)CSc2nc3c(sc4ccccc43)c(=O)n2CC2CCCO2)cc1C (stereo not drawn)	1	33*
SMILES	BJeLR viab HTS	A1 inh
C[C@H](CO)N1C[C@H](C)[C@H](CN(C)C(=O)Nc2ccc(C(F)(F)F)cc2)Oc2c(NC(=O)c3nc4ccccc4s3)cccc2C1=O	-1	.
CNC(=O)CN(c1cccc(C)c1C)S(=O)(=O)c1ccccc1	4	0
CC(C)C[C@@H](/C=C/S(C)(=O)=O)NC(=O)[C@H](CC(C)C)NC(=O)[C@H](CC(C)C)NC(=O)OCc1ccccc1	116*	-2
CC(C)NC(=O)c1ccc(-c2ccccc2)cc1	0	-2
Cc1cc(C)c(C#N)c(Sc2ncnc3c2nnn3Cc2ccccc2)n1	33	9.8*
Oc1cc(C2CCCCC2)cc(C2CCCCC2)c1	3	46*
C[C@@H]1CN([C@@H](C)CO)C(=O)c2cccc(NS(=O)(=O)c3ccc(F)cc3)c2O[C@H]1CN(C)C(=O)Nc1cccc2ccccc12	-2	.
COc1cccc2c1C(=O)c1ccc3c(c1C2=O)C(=O)CC(C)(O)C3 (stereo not drawn)	0	-1
C=C(CO)C(=O)O[C@H]1CC(=C)[C@@H]2CC(=O)[C@H](C)[C@@H]2[C@H]2OC(=O)C(=C)[C@@H]21	69*	0
CSc1scc2c1-c1nc(SCC(=O)c3ccc(Cl)cc3)ncc1CC2	-2	1
CC1OC(OC2C(CO)OC(OC(=O)[C@]34CCC(C)(C)CC3C3=CCC5[C@@]6(C)CC[C@H](OC7OC(C)C(OC8OCC(O)(COC9OCC(O)C(OC%10OCC(OC%11OCC(O)(CO)C%11O)C(O)C%10O)C9O)C8O)C(O)C7O)C(C)(C)C6CC[C@@]5(C)[C@]3(C)CC4)C(O)C2O)C(O)C(O)C1O (stereo partly drawn)	4	12*
CC1(C)CC[C@]2(C(=O)O[C@@H]3O[C@H](CO)[C@@H](O)[C@H](O)[C@H]3O)CC[C@]3(C)C(=CCC4[C@@]5(C)CC[C@H](O[C@@H]6O[C@H](C(=O)O)[C@@H](O[C@@H]7O[C@H](CO)[C@@H](O)[C@H](O)[C@H]7O)[C@H](O)[C@H]6O)C(C)(C)C5CC[C@]43C)C2C1 (stereo partly drawn)	2	0
CCc1ccc(N=Cc2c(O)n(-c3ccccc3)c(=O)c3ccccc23)cc1	-6	41*
Nc1nc(Cl)nc2c1ncn2C1OC(CO)[C@H](O)[C@H]1F (stereo partly drawn)	54*	1
C[C@H]1CN([C@@H](C)CO)C(=O)c2cccc(NC(=O)Nc3ccc(F)cc3)c2O[C@H]1CN(C)S(=O)(=O)c1ccccc1	-1	.
